Assay results taken from PubChem BioAssay (NCATS).
Results filed as inconclusive are left out. Active and inactive are the calls of the source. Unless noted, calls follow the shape of the dose curve; as a rule, active = well fitted curve in the direction sought with a large enough effect in the repeat runs; inconclusive = weak or mixed curves; inactive = no such curve, though single readings can be large; an effect the other way counts as inactive or inconclusive.

The compounds below were run against Cytochrome P450 2C9 (Homo sapiens) (UniProt P11712) (assay: Cytochrome P450 family 2 subfamily C member 9 (CYP2C9) small molecule antagonists: luciferase biochemical (cell-free) qHTS assay (AID 1645842; also: nearly all actives have a fitted effect of over 55% in size; also: potency is read from the fitted curve at half-maximal effect)). Conditions: P450-Glo CYP2C9 enzyme assay, luciferin luminescence; series mostly up to 57.4 µM; activity change, negative = inhibition: at the top concentration.
In short: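 P450-Glo CYP2C9 system: proluciferin substrate with enzyme in mix containing 0.4% BSA, 10 min at room temperature, then NADPH regeneration solution added and incubated 1 h at 37C. Detection reagent stopped reaction; luminescence read after 20 min as RLU.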
% is scaled to controls: 0 for no effect and ±100 for the full control effect.

Chain of Cytochrome P450 2C9 (Homo sapiens) (P11712 whole entry, looked up): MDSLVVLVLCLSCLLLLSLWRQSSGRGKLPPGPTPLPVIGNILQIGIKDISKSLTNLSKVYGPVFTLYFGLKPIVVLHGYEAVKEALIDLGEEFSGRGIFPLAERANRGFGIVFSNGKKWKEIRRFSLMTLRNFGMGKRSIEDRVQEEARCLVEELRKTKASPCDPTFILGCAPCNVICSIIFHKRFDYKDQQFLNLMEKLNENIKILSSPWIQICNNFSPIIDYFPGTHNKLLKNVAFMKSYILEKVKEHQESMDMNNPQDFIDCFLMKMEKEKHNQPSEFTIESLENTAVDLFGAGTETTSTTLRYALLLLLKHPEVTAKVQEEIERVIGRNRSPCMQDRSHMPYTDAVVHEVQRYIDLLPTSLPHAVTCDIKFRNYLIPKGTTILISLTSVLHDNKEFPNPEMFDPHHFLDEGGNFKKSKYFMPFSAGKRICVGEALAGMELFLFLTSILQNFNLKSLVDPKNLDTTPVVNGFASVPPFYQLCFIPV

Compound | activity change, negative = inhibition | Potency
CC(CC(C#N)(c1ccccc1)C(C)C)N(C)C (configuration not stated) | 2.13% (inactive) | –
Cc1cc(O)c2c(O)c3c(O)cccc3cc2c1 | – | 3.09 µM (active)
COc1ccc(OC(=O)N(CC(=O)O)Cc2ccc(OCCc3nc(-c4ccccc4)oc3C)cc2)cc1 | – | 17.4 µM (active)
COCCc1ccc(OCC2CO2)cc1 (configuration not stated) | 2.05% (inactive) | –
CCCCC(CC)COC(=O)c1ccccc1C(=O)O (configuration not stated) | – | 6.26 µM (active)
CCCCCCn1c(=O)c2c(ncn2C)n(C)c1=O | 2.28% (inactive) | –
Cc1nc(N)nc(N)c1-c1ccc(Cl)c(Cl)c1 | 12% (inactive) | –
CCCCNc1ccc(C(=O)OCCN(CC)CC)cc1 | -2.47% (inactive) | –
C/C=C(/C(=C/C)c1ccc(OC(C)=O)cc1)c1ccc(OC(C)=O)cc1 | – | 17.4 µM (active)
CO[C@@H]1[C@@H](OC)[C@H](C)[C@@](O)(CC(=O)O)O[C@H]1[C@H](C)[C@H]1O[C@@]2(CC[C@@](C)([C@H]3CC[C@@](C)([C@@H]4O[C@@H]([C@H]5O[C@](C)(O)[C@H](C)C[C@@H]5C)C[C@@H]4OC4C[C@H](OC)[C@@H](OC)[C@H](C)O4)O3)O2)C[C@H](O)[C@H]1C (some centres not stated) | 9.15% (inactive) | –
O=C(O)c1ccccc1Nc1cc(Cl)ccc1C(=O)O | 9.02% [at 23.9 µM] (inactive) | –
O=C(CS(=O)Cc1ccco1)NC/C=C\COc1cc(CN2CCCCC2)ccn1 (configuration not stated) | 10.1% (inactive) | –
COc1cc(OC)nc(O[C@H](C(=O)O)C(OC)(c2ccccc2)c2ccccc2)n1 | 2.51% (inactive) | –
CC(C)=CCNc1ncnc2c1ncn2[C@@H]1O[C@H](CO)[C@@H](O)[C@H]1O | 2.91% (inactive) | –
CN(CC1(C)CCCO1)S(=O)(=O)c1ccc(Cl)c(S(N)(=O)=O)c1 (configuration not stated) | 28.9% (inactive) | –
COc1ccc(-n2nc(CCC(=O)N(C)O)cc2-c2ccc(Cl)cc2)cc1 | – | 2.75 µM (active)

Compound | activity change, negative = inhibition | Potency
CC(C)=CCC/C(C)=C/CC/C(C)=C/C(=O)OCC(=O)[C@@]1(O)CC[C@H]2[C@@H]3CCC4=CC(=O)C=C[C@]4(C)[C@H]3[C@@H](O)C[C@@]21C | – | 1.74 µM (active)
O=C(Nc1ccc(Cl)cc1)Nc1ccc(Cl)c(C(F)(F)F)c1 | – | 11 µM (active)
COC(=O)C1=C(C)NC(COC(N)=O)=C(C(=O)OC(C)C)C1c1cccc(Cl)c1Cl (configuration not stated) | – | 4.36 µM (active)
Cc1cc(CCCOc2c(C)cc(-c3noc(C(F)(F)F)n3)cc2C)on1 | – | 19.5 µM (active)
CC1CCCCN1CCCOC(=O)c1ccc(OC2CCCCC2)cc1 (configuration not stated) | 1.82% (inactive) | –
c1ccc(C(O[C@H]2CCCN(CCc3ccc4c(c3)OCO4)C2)c2ccccc2)cc1 | – | 24.5 µM (active)
Cc1ccccc1N1CCN(CCc2nnc3n2CCCC3)CC1 | 10.2% (inactive) | –
CCOC(=O)NNc1nncc2ccccc12 | 5.88% (inactive) | –
O=C(Nc1ccc(Cl)cc1)Nc1ccc(Cl)c(Cl)c1 | – | 4.36 µM (active)
CC(NCCC(c1ccccc1)c1ccccc1)c1ccccc1 (configuration not stated) | – | 13.8 µM (active)
CNC[C@H](O)[C@@H](O)[C@H](O)[C@H](O)CO | -20.7% (inactive) | –
CCCCCCCCCCCC[N+](C)(C)Cc1ccccc1 | – | 15.5 µM (active)
Cc1cccc(C)c1NC(=O)c1ccc(N)cc1 | 4.83% (inactive) | –
CCOC(=O)C1=C(C)NC(C)=C(C(=O)OCC)C1c1ccccc1/C=C/C(=O)OC(C)(C)C | – | 0.49 µM (active)
C[C@@H]1CCC[C@H](C)N1CCCC(O)(c1ccccc1)c1ccccn1 (some centres not stated) | 0.399% (inactive) | –
CCOC(=O)C(=O)CCCCCCl | – | 24.2 µM (active)

These compounds were tested against Papain (Carica papaya) (UniProt P00784) (assay: Primary qHTS assay for inhibitors of the protease papain (AID 1645873; active = well fitted curve in the direction sought with a large enough effect; an effect the other way counts as inactive or inconclusive;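 also: papain turnover of Z-FR-AMC read as the AMC fluorescence gain over 10 min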)). Conditions: papain Z-FR-AMC cleavage, AMC fluorescence; series mostly up to 49.8 µM; activity change, negative = inhibition: at the top concentration.
Chain of Papain (Carica papaya) (P00784 whole entry, looked up): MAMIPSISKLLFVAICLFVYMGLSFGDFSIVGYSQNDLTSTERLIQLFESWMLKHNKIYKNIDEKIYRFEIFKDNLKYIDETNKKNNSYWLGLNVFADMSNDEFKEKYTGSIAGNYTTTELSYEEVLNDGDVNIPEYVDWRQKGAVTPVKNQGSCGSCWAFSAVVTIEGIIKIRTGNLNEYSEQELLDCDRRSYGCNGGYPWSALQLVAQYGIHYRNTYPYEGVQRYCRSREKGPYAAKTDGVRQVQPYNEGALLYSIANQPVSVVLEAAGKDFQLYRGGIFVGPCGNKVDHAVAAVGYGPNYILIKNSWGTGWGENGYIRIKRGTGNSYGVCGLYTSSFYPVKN

Compound | activity change, negative = inhibition
N[C@@H](Cn1ccc(=O)c(O)c1)C(=O)O | 12.3% (inactive)
CCN(CC)CCNC(=O)c1ccc(NS(C)(=O)=O)cc1 | 10.7% (inactive)
NC(N)=NCCCCN=C(N)N | 1.89% (inactive)
Brc1ccc([C@H]2CN3CCSC3=N2)cc1 | -10.4% (inactive)
COc1ccccc1N1CCN(CCN2C(=O)CC3(CCCC3)CC2=O)CC1 | -14.1% (inactive)
